Hits are enriched below; roughly 3.5% of the tested compounds scored in any of these assays.
MITF primary = blocks human microphthalmia-associated transcription factor | O75030 | AlphaScreen MITF homodimerization, bead proximity signal | inhibition, % at 2.6 µM | 650,000 compounds, 0.91% hits | AID 1259374; in the data active = inhibition above about 50%;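 note: 0% = vehicle wells with protein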
Target sequence (O75030 whole entry, looked up): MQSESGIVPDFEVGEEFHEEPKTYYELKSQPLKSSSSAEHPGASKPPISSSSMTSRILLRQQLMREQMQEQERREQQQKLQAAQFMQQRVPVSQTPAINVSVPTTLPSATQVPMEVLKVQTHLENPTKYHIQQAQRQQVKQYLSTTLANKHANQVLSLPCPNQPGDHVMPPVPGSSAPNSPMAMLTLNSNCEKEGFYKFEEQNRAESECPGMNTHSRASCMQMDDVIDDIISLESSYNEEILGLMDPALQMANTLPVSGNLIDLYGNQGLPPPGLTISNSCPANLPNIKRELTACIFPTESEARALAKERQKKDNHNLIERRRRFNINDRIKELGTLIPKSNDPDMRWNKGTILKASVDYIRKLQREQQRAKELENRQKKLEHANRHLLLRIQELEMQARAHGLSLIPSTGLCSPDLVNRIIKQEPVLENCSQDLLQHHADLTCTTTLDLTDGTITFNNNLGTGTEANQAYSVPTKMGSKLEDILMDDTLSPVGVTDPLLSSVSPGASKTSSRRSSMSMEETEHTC
FBW7 act = human FBW7 E3 ligase activation, primary screen | Q969H0 | AlphaScreen FBW7–phospho-cyclin E peptide binding, activator screen | normalized activity (activation), % at 26.1 µM | 650,000 compounds, 0.13% hits; in the data active = normalized activity above about 1.9%;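 note: purified mutant Fbw7 with reduced substrate affinity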
GPR151 ag = activators of human GPR151; PathHunter beta-arrestin GPR151 cells, luminescence; activation, % at 11.2 µM; 650,000 compounds, 1% hits; in the data active = activation above about 4.9%;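 note: 0% = median of compound wells and 100% = cells with positive control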
TEAD-YAP block = TEAD-YAP interaction inhibition; HEK-TIYL cells, TEAD-Gal4/YAP UAS-luciferase luminescence; 640,000 compounds, 1.4% hits; inhibition, % at 9.12 µM; in the data active = inhibition above about 32%;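 note: 0% = median of test compound wells and 100% = reference inhibitor wells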
Numbers without * were called inactive; ! = repeats disagree.

SMILES	MITF primary	FBW7 act	GPR151 ag	TEAD-YAP block
COC(=O)c1ccc(CN(c2ccccc2)S(=O)(=O)c2ccccc2)cc1	1.9	-0.1	-0.1	-0.7
COc1ccc(CNC(=O)C2CC(=O)N(c3ccc(F)cc3)C2)cc1 (stereo unspecified)	-1.4	0.1	0.5	5.8
CC(C)(C)c1ccc(-c2ncc3ccccn23)cc1	14.0	0.1	-2.0	71.6*
c1ccc(Nc2cc(-c3ccnc(Nc4ccccc4)c3)ccn2)cc1	10.9	-0.1	-0.8	38.0*
COc1ccc2c(c1)sc1nc(-c3cc4ccccc4oc3=O)cn12	-2.8	-0.2	0.3	83.8*
CCc1nc2ccc(Nc3nccc(-c4cncc(N5CCOCC5)c4)n3)cc2o1	16.8	0.6	1.3	34.1*
Cc1cccc(-n2ncc3c(NC4CCCCCC4)ncnc32)c1	4.0	-0.1	1.1	46.6*
Nc1nc(F)cc(N2CCCCC2)n1	-1.9	0.3	-0.1	-3.3
Cc1ccc(C(C)(C)C)c(OCC(=O)Nc2nccs2)c1	10.8	0.0	-0.9	50.0*
CCSCCOC(=O)C1=C(C)NC2=C(C(=O)CCC2)C1c1cccc([N+](=O)[O-])c1 (stereo unspecified)	19.1	1.5	-0.1	7.0
O=C1CN(C(=O)c2ccccc2)C(c2ccccc2)c2cc(Br)ccc2N1 (stereo unspecified)	-1.7	-0.5	-0.5	1.0
Cc1ccc(C(=O)c2oc3ccc(N)cc3c2C)cc1	-4.7	0.1	0.0	53.6*
COc1cccc2c1C(=O)c1c(O)c3c(c(O)c1C2=O)C[C@@](O)(C(=O)CO)C[C@@H]3O[C@H]1C[C@H](N)[C@@H](O)[C@H](C)O1	29.9	-0.4	0.0	61.6*
Cc1ccc(CNc2nc3ccc(C)cc3n3cnnc23)cc1	25.8	1.4	-1.1	0.0
Cc1ccc(-c2cnc3ccc(NCc4ccc5c(c4)OCO5)nn23)cc1	7.5	0.0	-0.2	48.1*
CSc1ccccc1C(=O)NCc1ccccn1	-1.8	-0.1	0.8	1.0
Cn1ncc2c1/C(=C/c1ccc(Cl)cc1)CC2	8.4	0.1	-9.7	54.8*
CCOc1ccc(NC(=O)c2ccc(F)c(S(=O)(=O)N3CCCC3)c2)cc1	27.9	0.1	0.2	36.9*
CC(C)(CO)NC(=O)CSc1ccc(C(F)(F)F)cc1Cl	4.9	0.4	-0.8	11.3
COc1ccc(S(=O)(=O)Oc2cccc3ccc(C)nc23)cc1OC	10.2	1.9*	3.7	8.9
Cc1cc(=O)oc2cc(O)c3c(c12)OC(N)=C(C#N)C3c1ccccc1 (stereo unspecified)	-8.4	0.2	-0.1	23.4
CCc1cccc(NS(=O)(=O)c2c(C)nc3sc(CC)nn3c2=O)c1	-0.3	0.0	-0.8	11.4
CN(C)c1ccc(NC2CC(=O)N(c3ccc(F)cc3)C2=O)cc1 (stereo unspecified)	1.4	0.0	0.1	-5.5
CCOc1ccc(/C=C2\C(=O)ON=C2c2ccc(Cl)cc2)cc1	59.3*	0.0	-1.2	13.9
CCC(=O)c1cc2c(cc1NC(=O)c1ccccc1)OCCO2	9.7	-0.1	0.1	10.3
SMILES	MITF primary	FBW7 act	GPR151 ag	TEAD-YAP block
CC(=O)CC(=O)Nc1ccccc1C(F)(F)F	4.6	0.1	1.4	6.2
CCc1ccc(-c2nc(CSCC(=O)NCCN(C)C)c(C)o2)cc1	18.1	0.2	-1.1	38.5*
CCc1ccc2oc(-c3ccc(C)c(N)c3)nc2c1	15.0	0.2	-6.6	43.1*
CC(/C=N\NC(=O)Cc1cccn1C)=C\c1ccccc1	-4.5	0.0	0.9	-8.9
Cn1c(=O)[nH]c(=O)c2c1nc(N/N=C\c1ccncc1)n2CC(O)CO (stereo unspecified)	-1.8	0.0	-1.4	-3.1
Cc1cc(C)cc(NC(=O)Cn2ncc3c2-c2ccccc2OC3)c1	-5.5	-0.2	2.3	-0.4
CN1C(=O)/C(=C/c2ccc(SCc3ccco3)o2)SC1=S	56.9*	-0.9	0.2	-17.6
Nn1c(SCC(=O)NC2CCCc3ccccc32)nnc1C(F)(F)F (stereo unspecified)	9.1	0.1	0.9	34.3*
COc1cn(CC(=O)Nc2cccc(C)c2)c(CSc2ncccn2)cc1=O	8.5	0.1	1.6	-5.4
CC1=C(C(=O)Nc2nc3ccccc3s2)C(c2ccc(Br)cc2)C2=C(CC(C)(C)CC2=O)N1 (stereo unspecified)	-13.4	0.1	0.2	1.9
COc1cc2ccc(=O)oc2cc1O	2.4	-0.1	-0.7	7.2
O=C(Nc1ccc2nc3n(c(=O)c2c1)CCCCC3)c1c(F)ccc([N+](=O)[O-])c1F	9.1	0.0	0.1	36.2*
NC(=O)C1CCN(c2csc3ccccc3c2=O)CC1	17.5	0.4	-2.3	4.2
O=C(Nc1c2c(nn1-c1ccc(F)cc1)CSC2)c1cc([N+](=O)[O-])ccc1Cl	4.3	0.0	0.1	85.8*
Cc1ccc(NC(=O)c2cnn3c(C(F)(F)F)cc(-c4ccco4)nc23)cc1	4.3	0.0	-0.4	-5.4
N=c1sc2c(n1CC(=O)c1ccc(Cl)cc1)CCCC2	-15.0	0.1	-1.0	36.6*
Clc1ccc(Nc2nc(-c3cccc4ccccc34)cs2)cc1	-4.3	-0.1	1.8	-18.3
CCCNc1nc(-c2cccs2)nc2c1ncn2-c1ccsc1	4.0	-0.1	-1.3	13.8
Oc1ccc(/C=C/c2cc(O)cc(O)c2)cc1	-6.3	0.5	-6.2	89.1*!
C[C@H](O)C(=O)N1CCCN(S(=O)(=O)c2cccc3cnccc23)CC1	10.5	-0.1	0.8	0.8
O=C1O[C@@H]2C[C@H]3C[C@@H]2[C@@H]1[C@H]3C(=O)N1CCCc2ccccc21	17.6	0.9	-0.6	-4.2
COc1ccc(OC)c(NC2=C(Cl)C(=O)N(Cc3ccccc3)C2=O)c1	26.3	0.3	-2.0	9.2
CN(CCO)C1=CC(=[N+]2CCOCC2)CC(C)(C)C1	-5.5	-0.1	1.0	4.7
CCOc1ccc(Nc2nc(N3CCOCC3)c3ccccc3n2)cc1	-0.6	0.0	0.5	22.8
Cc1nc(C#N)c(N/N=C/c2ccc(N(C)C)cc2)o1	2.7	-0.2	-2.1	32.9*
SMILES	MITF primary	FBW7 act	GPR151 ag	TEAD-YAP block
CCN1C(=O)NC(c2ccccc2Cl)C(C(=O)OCCOC)=C1C (stereo unspecified)	-12.8	0.0	0.6	-13.5
CN1C(=O)N(C)C2C1NNC(=S)N2C (stereo unspecified)	11.4	0.0	-0.5	61.1*
CC1(C)CC(=O)C=C(NNC(=O)/C(=C/c2ccccc2)CCO)C1	10.7	1.9*	0.6	11.4
COc1ccc(-c2ncc(C(N)=O)s2)cc1	-5.7	0.0	-7.1	49.1*
COc1ccccc1-n1c(=S)sc2c(=O)n(-c3ccccc3)c(SCc3ccccc3F)nc21	9.1	0.1	-1.1	0.8
CN(Cc1ccccc1)C(=O)C(Cc1ccccc1)NS(=O)(=O)c1cccs1 (stereo unspecified)	4.0	0.0	0.6	36.2*
COCCNc1c(-c2ccc(O)cc2O)nc2cnccn12	0.7	-0.1	0.7	-5.5
COc1cccc2c1C(=O)c1c(O)c3c(c(O)c1C2=O)C[C@@](O)(C(C)=O)C[C@@H]3O[C@H]1C[C@H](N)[C@H](O)[C@H](C)O1	23.1	-0.1	-1.1	92.7*
Oc1ccc(-c2cnn3c(N4CCC(O)CC4)ccnc23)cc1	6.0	-0.4	-0.8	51.5*
CCOC(=O)c1c(C)[nH]c(C)c1C(=O)COC(=O)c1ccc2[nH]c(C)c(C)c2c1	-6.0	-0.1	-0.5	66.0*

Bioassay records: PubChem BioAssay, The Scripps Research Institute Molecular Screening Center
